The subject of assay [1] is Klebsiella pneumoniae. As to conditions: Concentration 32 ug.mL-1;; ASSAY_TEST Inhibition of Bacterial Growth; detection method Absorption (OD600); MEDIA CAMHB; plate type 384well; NBS; CORNING #3640; time 18 hr.
Assay [2] deals with Candida albicans. Particulars: Concentration 32 ug.mL-1; ASSAY_TEST Inhibition of Fungal Growth; detection method Absorption (OD530).
Assay [3] concerns Cryptococcus neoformans. Particulars: Concentration 32 ug.mL-1; ASSAY_TEST Inhibition of Fungal Growth; detection method Resazurin; Absorption (OD600-OD570); plate type 384well; NBS; CORNING #3640. For orientation: The colour change of resazurin is a common sign of viable cells or microbes.

Entries with a potency or affinity are not part of this list.

Experimental findings from ChEMBL document CHEMBL4513146, “CO-ADD screening of Karazin Kharkiv National University (Ukraine) compounds” are described below.

What is called Inhibition is the drop in the measured response relative to a control, in per cent. In the case of `CCCCn1c(=O)c2sccc2n2c(=O)n(CC(=O)c3ccc(OC)c(OC)c3)nc12`, the results for the Inhibition in assay [1], in assay [2] and in assay [3] were 19.59%, -0.04% and -27.81%, respectively.
For `Cc1ccc(C)c(NC(=O)Cn2nc3n(C)c(=O)c4c(c(-c5ccccc5)cn4C)n3c2=O)c1`, in that order: -7.88%, 1.95% and -9.34%.
For `C=Cc1ccc(CSc2nnc3c(=O)n(-c4ccc(Br)cc4)ccn23)cc1`, in that order: 3.16%, 0.16% and -7.54%.
Taken in the same sequence, the figures for `Cc1cc2nn(CC(=O)Nc3ccc(C)c(F)c3)c(=O)n2c(Nc2ccc(C)c(F)c2)n1` were 13.96%, 19.28% and -10.18%.
On to `Cc1ccc(-n2ccn3c(=O)n(Cc4ccccc4F)nc3c2=O)cc1C`, for which the figures for the Inhibition in assay [1], in assay [2] and in assay [3] were 7.33%, 0.26% and -12.8%, respectively.
With `COc1cccc(Oc2nccn3c(=O)n(CC(=O)Nc4ccc(C(C)C)cc4)nc23)c1`, the figures for the Inhibition in assay [1], in assay [2] and in assay [3] were -4.77%, 3.55% and -2.79%, respectively.
For `CC(C)c1ccc(N(Cc2cccc(Cl)c2)S(=O)(=O)c2cccn3cnnc23)cc1`, in that order: -3.32%, 3.48% and -7.96%.
Taken in the same sequence, the figures for `COc1cccc(-n2ccn3c(SCc4ccccc4C)nnc3c2=O)c1` were 8.9%, 2.6% and -11.74%.
In the case of `Cc1c(Cl)cccc1NC(=O)Cn1nc2c3c4c(sc3ncn2c1=O)CCCCC4`, the Inhibition in assay [1] is recorded as 9.28%; in assay [2], 4.44%; in assay [3] it was -27.44%.
For `COc1ccc(NC(=O)Cn2nc3c(SC4CCCCC4)nccn3c2=O)cc1OC`, in that order: 12.09%, -2.05% and -22.51%.
For `NC(=O)CSc1nnc2c(=O)n(-c3ccc(F)cc3)ccn12`, the Inhibition in assay [1] is reported as 0.07%; in assay [2] it was 2.37%; in assay [3], -6.51%.
Regarding `O=C(CSc1nnc2c(=O)n(-c3cccc(F)c3)ccn12)c1ccc(F)cc1`, the figures for the Inhibition in assay [1], in assay [2] and in assay [3] were 9.88%, 4% and -7.94%, respectively.
Taken in the same sequence, the figures for `Cc1nc(-c2ccccc2)cc2nn(CC(=O)Nc3ccc4c(c3)OCO4)c(=O)n12` were 6.91%, 0.14% and -7.69%.
For `CC(C)Sc1ccc2nn(CC(=O)Nc3ccc(F)cc3Cl)c(=O)n2n1`, in that order: 6.92%, 3.44% and -6.24%.
For `Cc1ccc(NC(=O)Cn2nc3c4cc(-c5ccc(C)c(C)c5)nn4ccn3c2=O)c(Cl)c1`, in that order: 13.54%, -1.09% and -13%.
Take `Cc1cc2nn(CC(=O)NCc3ccc4c(c3)OCO4)c(=O)n2c(Nc2ccccc2C)n1`: the values for the Inhibition in assay [1], in assay [2] and in assay [3] were 10.7%, 2.64% and -19.18%, respectively.
For `O=C(Cn1nc2c(N3CCOCC3)nccn2c1=O)Nc1ccccc1Br`, in that order: 13.49%, 4.41% and -7.57%.
Take `Cc1ccc(-c2ccc3nnc(CCC(=O)NCc4ccc(C(F)(F)F)cc4)n3n2)cc1C`: the Inhibition in assay [1] is 11.76%; in assay [2], 2.25%; in assay [3] it was -1.58%.
For `O=C(Cn1nc2ccc(SC3CCCCC3)nn2c1=O)Nc1ccc2c(c1)OCO2`, in that order: -18.44%, 1.48% and -3.38%.
For `COc1ccc(-c2cc3c4nnc(SCC(=O)Nc5ccccc5Cl)n4ccn3n2)cc1`, in that order: 1.23%, 2.61% and -26.87%.
Taken in the same sequence, the figures for `O=C(Cn1nc2ccc(SCc3ccc(Cl)cc3)nn2c1=O)NC1CCCCC1` were 3.63%, 3.05% and -27.33%.
Turning to `COc1ccc(-c2cc3c4nn(CC(=O)Nc5ccccc5Cl)c(=O)n4ccn3n2)cc1`, the results for the Inhibition in assay [1], in assay [2] and in assay [3] were 4.39%, 6.88% and -15.65%, respectively.
Taken in the same sequence, the figures for `CCCCN(C)c1ccc2nnc(CCc3nc(-c4cccc(Br)c4)no3)n2n1` were 13.86%, 15.05% and -17.7%.
For `COc1ccc(CNC(=O)Cn2nc3c(N4CCOCC4)nccn3c2=O)cc1`, in that order: 16.6%, 6.15% and -8.83%.
For `Cc1cccc(NC(=O)Cn2nc3c4cc(-c5ccc(Cl)cc5)nn4ccn3c2=O)c1`, in that order: 1.22%, 16.29% and -21.44%.
On to `Cc1cc(C)cc(NC(=O)Cn2nc3ccc(SC(C)(C)C)nn3c2=O)c1`, for which the results for the Inhibition in assay [1], in assay [2] and in assay [3] were 7.43%, 7% and -18.29%, respectively.
For `O=c1c2sccc2n2c(=O)n(Cc3ccccc3Cl)nc2n1CCc1ccccc1`, in that order: 12.78%, 2.07% and -28.45%.
Taken in the same sequence, the figures for `Cc1ccccc1Oc1nccn2c(=O)n(CC(=O)Nc3cc(Cl)ccc3Cl)nc12` were 4.89%, 2.23% and -9.52%.
For `COc1ccc(-c2cc3c4nnc(SCC(=O)Nc5ccc(OC)c(Cl)c5)n4ccn3n2)cc1`, in that order: 6.25%, 2.5% and -21.63%.
Regarding `CCc1ccccc1NC(=O)CSc1nnc2ccc(C(=O)Nc3cccc(F)c3)cn12`, the Inhibition in assay [1] is on record as 6.52%; in assay [2] it was 8.2%; in assay [3], -4.61%.
For `COC(=O)c1sccc1NC(=O)Cn1nc2c(Oc3ccc(C)cc3)nc3ccccc3n2c1=O`, in that order: 13.09%, 3.6% and -31.95%.
For `COc1ccc(NC(=O)Cn2nc3c4cc(-c5ccc(C)cc5)nn4ccn3c2=O)c(OC)c1`, in that order: 9.2%, 7.88% and -29.92%.
For `O=S(=O)(c1cccn2cnnc12)N(Cc1cccc(Cl)c1)c1ccc(F)cc1`, in that order: 7.99%, -0.14% and -8.04%.
As for `COC(=O)c1ccc(NC(=O)Cn2nc3c(Oc4ccccc4)nccn3c2=O)cc1`, the Inhibition in assay [1] is -0.72%; in assay [2] it was 3.86%; in assay [3] it was -10.09%.
Taken in the same sequence, the figures for `O=c1n(Cc2ccccc2F)nc2ccc(S(=O)(=O)N3CCCCCC3)cn12` were 2.58%, 0.84% and -9.24%.
Turning to `CCOC(=O)c1ccccc1NC(=O)Cn1nc2c(Oc3ccc(C)cc3)nccn2c1=O`, the results for the Inhibition in assay [1], in assay [2] and in assay [3] were -8.56%, 4.6% and -10.52%, respectively.
Taken in the same sequence, the figures for `CC(C)Cn1c(=O)c2sccc2n2c(=O)n(CC(=O)N(C)c3ccccc3)nc12` were 9.42%, -0.55% and -10.06%.
In the case of `CCCCn1c(=O)c2sccc2n2c(=O)n(CC(=O)NC(C)C)nc12`, the Inhibition in assay [1] is given as 11.23%; in assay [2] it was 0.06%; in assay [3] it was -16.69%.
Taken in the same sequence, the figures for `Cc1ccc(Oc2nccn3c(=O)n(CC(=O)Nc4cccc(Br)c4)nc23)cc1` were 11.55%, 24.3% and -18.68%.
Taken in the same sequence, the figures for `COc1cccc(-n2ccn3c(SCC(=O)c4ccc(Br)cc4)nnc3c2=O)c1` were 9.61%, 5.24% and -5.95%.
For `Cc1ccc(-c2ccc3nn(Cc4cccc(Cl)c4)c(=O)n3n2)cc1C`, in that order: 12.21%, 1.14% and -10.16%.
For `Cc1ccc(Oc2nccn3c(=O)n(CC(=O)NCCC4=CCCCC4)nc23)cc1`, the Inhibition is reported as 12.14% in assay [1], 4.38% in assay [2] and -9.17% in assay [3].
Consider `COc1ccc(NC(=O)CSc2nnc3c(=O)n(-c4ccccc4OC)ccn23)cc1Cl`, for which the Inhibition in assay [1] is 12.69%; in assay [2], 3.75%; in assay [3], -12.03%.
Taken in the same sequence, the figures for `COC(=O)c1ccc(Cn2nc3ccc(S(=O)(=O)N4CCCCCC4)cn3c2=O)o1` were 1.98%, -1.08% and -5.87%.
For the compound `CCc1nnc2c(S(=O)(=O)N(Cc3cc(F)cc(F)c3)c3cccc(F)c3)cccn12`, the Inhibition in assay [1] is recorded as 12.81%; in assay [2], 4.8%; in assay [3], -5.16%.
For the compound `O=C(CSc1nnc2c(=O)n(-c3ccc(Br)cc3)ccn12)Nc1ccc(F)cc1`, the Inhibition is given as 8.05% in assay [1], 10.99% in assay [2] and -11.61% in assay [3].
For `Cc1ccc(NC(=O)Cn2nc3ccc(SC(C)(C)C)nn3c2=O)c(Cl)c1`, in that order: 7.92%, 7.14% and -20.56%.
For `O=c1c2nnc(SCc3ccc(F)cc3)n2ccn1-c1ccc(Br)cc1`, in that order: 4.74%, 2.87% and -8.82%.
Take `CCc1nnc2c(SCC(=O)Nc3cc(Cl)ccc3OC)nc3ccccc3n12`: the Inhibition in assay [1] is 11.61%; in assay [2], 1.63%; in assay [3], -7.04%.
With `Cc1cccc(CN(c2cccc(F)c2)S(=O)(=O)c2ccc3nncn3c2)c1`, the Inhibition in assay [1] is listed as 14.36%; in assay [2], 3.33%; in assay [3] it was -4.78%.
With `COc1ccc(NC(=O)CSc2nnc3c(=O)n(-c4cccc(F)c4)ccn23)cc1OC`, the Inhibition is given as 7.43% in assay [1], 3.49% in assay [2] and -8.06% in assay [3].
For `CCc1nnc2c(S(=O)(=O)N(Cc3cc(F)cc(F)c3)c3ccccc3)cccn12`, in that order: 9.94%, 6.55% and -7.12%.
Regarding `CCc1ccc(N(Cc2cccc(F)c2)S(=O)(=O)c2cccn3c(CC)nnc23)cc1`, the Inhibition in assay [1] is recorded as 9.15%; in assay [2], 4.6%; in assay [3], -6.35%.
Taken in the same sequence, the figures for `Cc1cccc(Sc2nccn3c(=O)n(CC(=O)N4CCN(c5ccccc5)CC4)nc23)c1` were 4.67%, 0.98% and -15.76%.
For `Cc1cc2nn(CC(=O)Nc3cc(F)cc(F)c3)c(=O)n2c(Nc2ccc(F)c(C)c2)n1`, in that order: 18.09%, 3.34% and -11.58%.
Taken in the same sequence, the figures for `CCc1nnc2c(=O)n(CC(=O)Nc3cc(Cl)ccc3Cl)c3ccccc3n12` were 6.11%, 2.89% and -19.25%.
`CC(C)(C)S(=O)(=O)c1ccc2nn(CC(=O)Nc3ccc4c(c3)OCO4)c(=O)n2n1`: the Inhibition in assay [1] is given as 2.44%; in assay [2], 1.02%; in assay [3], -2.55%.
For `Cc1nnc2c(=O)n(CC(=O)Nc3ccc(Br)cc3)c3ccccc3n12`, in that order: 3.12%, 2.53% and -1.52%.
With `COc1ccc(NC(=O)CSc2nc3ccccc3n3cnnc23)cc1OC`, the Inhibition in assay [1] was 13.64%; in assay [2], 4.39%; in assay [3] it was -35.7%.
For `O=C(CCc1nnc2c3cc(-c4ccc(Cl)cc4)nn3ccn12)N1CCN(c2ccccn2)CC1`, in that order: 12.64%, -0.78% and -16.65%.
Taken in the same sequence, the figures for `O=C(Cn1nc2c(SC3CCCCC3)nccn2c1=O)N1CCN(c2ccc(F)cc2)CC1` were 10.98%, 0.3% and -4.89%.
